Screens as filed in PubChem.
Shown are actives, neighbours in structure and some others; about 4.8% of the full set was active somewhere.
USP2a block = blocks human ubiquitin-specific protease USP2a; USP2 core, Ub-CHOP2 coupled fluorogenic reporter, 485/531; O75604; 330,000 compounds, 0.01% hits; Potency, µM (series often up to 38.3 µM), inactives show at the highest dose activity change, negative = inhibition, usual class: inhibitors;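 further: potency means the concentration at half of the fitted maximal effect; plate controls were DMSO wells for no effect and full inhibition by NEM control for full effect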
Target sequence (O75604 whole entry, looked up): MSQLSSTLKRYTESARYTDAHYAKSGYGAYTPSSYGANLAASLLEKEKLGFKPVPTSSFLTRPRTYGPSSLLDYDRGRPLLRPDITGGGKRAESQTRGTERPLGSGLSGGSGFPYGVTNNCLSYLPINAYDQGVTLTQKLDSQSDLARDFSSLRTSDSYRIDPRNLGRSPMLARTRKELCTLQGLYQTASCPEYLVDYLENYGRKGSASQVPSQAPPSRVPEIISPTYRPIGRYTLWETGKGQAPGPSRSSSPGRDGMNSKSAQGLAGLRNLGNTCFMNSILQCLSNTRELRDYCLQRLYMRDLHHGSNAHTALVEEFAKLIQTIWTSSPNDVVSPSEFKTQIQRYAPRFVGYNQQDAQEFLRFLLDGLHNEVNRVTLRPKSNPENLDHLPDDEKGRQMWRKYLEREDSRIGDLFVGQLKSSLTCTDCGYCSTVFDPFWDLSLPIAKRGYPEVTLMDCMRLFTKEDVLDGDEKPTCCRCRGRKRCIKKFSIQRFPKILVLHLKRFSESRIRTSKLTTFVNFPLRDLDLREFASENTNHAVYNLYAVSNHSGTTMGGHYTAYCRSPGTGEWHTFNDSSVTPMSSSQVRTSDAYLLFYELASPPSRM
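Deubiquitinase activity read as fluorescence (485/531 nm) after Ub-CHOP2 cleavage activates the enterokinase reporter on its substrate; USP2 core 10nM, Ub-CHOP2 and substrate 25nM each, 30min compound preincubation then 60min RT; data normalized to NEM, curves fitted.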
USP1 inh = inhibitors of human USP1/UAF1 deubiquitinase; O94782; recombinant USP1/UAF1, Ub-Rhodamine cleavage fluorescence; Potency, µM (highest dose often 57.1 µM), for the others: top-dose activity change, negative = inhibition, usual class: inhibitors; 390,000 compounds, 0.23% hits; further: potency means the concentration at half of the fitted maximal effect; on the % scale 0 is the no-effect control and ±100 the full control effect; nearly all actives have a fitted effect of over 60% in size
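Step one: compound is pinned into 1nM USP1/UAF1 in HEPES pH 7.8 buffer with TCEP. Step two: 15 min room-temperature incubation. Step three: Ub-Rho (150nM final) starts cleavage, tracked by fluorescence over six one-minute reads.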
S2 tox = reduces viability in counter-screen for ATXN expression inhibitors; S2 cells (HEK-293 line with an ATXN2-luciferase reporter) viability, CellTiter-Fluor protease fluorescence, 24 h; Potency, µM (series often up to 56.7 µM), actives largely listed as cytotoxic; 400,000 compounds, 0.49% hits; AID 651635; further: potency means the concentration at half of the fitted maximal effect; nearly all actives have a fitted effect of over 40% in size
ATXN2 expr inh = inhibitors of ATXN2 expression. 360,000 compounds, 0.72% hits. HEK-293 ATXN2-luciferase reporter, luminescence, 24 h. AID 1745845. Potency, µM (top dose mostly 57 µM), for the others: at the highest dose activity change, negative = inhibition, hits mostly inhibitors; further: potency means the concentration at half of the fitted maximal effect; on the % scale 0 is the no-effect control and ±100 the full control effect; nearly all actives have a fitted effect of over 55% in size
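qHTS (up to 57 uM final) was run with 24 h compound exposure of reporter cells at 37 °C. Each well was multiplexed: SteadyGlo luminescence measured ATXN2-luciferase expression after a fluorogenic Gly-Phe-AFC viability readout (25 uM final).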
IL1B secr inh = inflammasome signaling inhibition, IL-1 beta readout; THP-1 LPS/ATP IL-1B secretion, AlphaLISA, 16 h; stronger effect = lower value; 360,000 compounds, 4.7% hits; activity change, % at 57.5 µM; in the data active means activity change below about -50%; inconclusive means mostly about -30% to -49%; further: on the % scale 0 is the no-effect control and ±100 the full control effect
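Secreted IL-1B measured by AlphaLISA bead assay after 16 h compound exposure of THP-1 cells; compounds (final up to 57.5 uM) added 1 h before LPS (250 ng/mL) and ATP (1.25 mM) stimulation; lower signal means less secretion.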
Numbers without * were called inactive. Unless noted, the call rests on the fitted dose curve; in most records, active means well fitted curve in the direction sought with a large enough effect; inconclusive means small, poorly fitted or top-dose-only effect, or another doubt; inactive means no such curve, though single readings can be large; an effect the other way counts as inactive or inconclusive.

How did CCOc1ccc(/C=N/NC(=O)c2c(C)n(C)c3ccc(OC)cc23)cc1 do in these assays?
USP2a block: 3.8%; USP1 inh: -7.7%; S2 tox: inactive; ATXN2 expr inh: -11.3%; IL1B secr inh: 26.7

Results for CN(C)CCNC(=O)c1coc(=O)c(Br)c1 ?
USP2a block: 0.9%; USP1 inh: -5.4%; S2 tox: inactive; ATXN2 expr inh: -5.2%; IL1B secr inh: -10.3

How did CCCn1c(SCC(N)=O)nc2c(c1=O)C1(CCCC1)Cc1ccccc1-2 do in these assays?
USP2a block: -8.5%; USP1 inh: -19.5%; S2 tox: inconclusive; ATXN2 expr inh: -1.4%; IL1B secr inh: -58.3*

How did COc1ccccc1NC(=O)COc1cc(Br)c(CNCCCN2CCOCC2)cc1OC do in these assays?
USP2a block: 0.5%; USP1 inh: -10.8%; S2 tox: inactive; ATXN2 expr inh: -17.4%; IL1B secr inh: -53.5*

How did Fc1ccc2c(c1)C(c1ccncc1)=NNC(c1ccccc1)=N2 do in these assays?
USP2a block: -2.4%; USP1 inh: -17.8%; S2 tox: inactive; ATXN2 expr inh: 4.4%; IL1B secr inh: -4.0

Results for COc1ccc2c(c1)c1c(c(=O)n(-c3ccccc3C)c(=O)n1CC(=O)NCc1ccc(C)cc1)n2C ?
USP1 inh: -5.9%; S2 tox: inconclusive; ATXN2 expr inh: -3.9%

Results for CN(C)c1ccc2nc3ccc(=O)cc-3sc2c1 ?
USP1 inh: -25.7%; S2 tox: inactive; IL1B secr inh: -15.8

What do the screens show for `Cc1cc(C)cc(NC(=O)CC2Oc3ccc(C)cc3NC2=O)c1` (centres undefined)?
USP2a block: 2.8%; USP1 inh: -9.1%; S2 tox: inactive; IL1B secr inh: -5.7

How did CCC(COC)NCc1cn(-c2ccc(OC)cc2)nc1-c1cccc(F)c1 (centres undefined) do in these assays?
USP2a block: 0.8%; USP1 inh: -17.4%; S2 tox: inconclusive; ATXN2 expr inh: inconclusive; IL1B secr inh: -82.2*

How did Cc1ccc(Oc2c(C(N)=O)cc([N+](=O)[O-])cc2[N+](=O)[O-])cc1 do in these assays?
USP2a block: -0.6%; USP1 inh: 0.4%; S2 tox: inconclusive; ATXN2 expr inh: inconclusive; IL1B secr inh: -85.1*

What do the screens show for `O=C(CC1(O)C(=O)Nc2cc(Cl)cc(Cl)c21)c1ccccc1O` (centres undefined)?
USP2a block: 0.1%; USP1 inh: -12.9%; S2 tox: inconclusive; ATXN2 expr inh: inconclusive; IL1B secr inh: -80.2*

Results for CC1(C)CC(=O)C(=Cc2cn(-c3ccccc3)nc2-c2ccc(Cl)cc2)C(=O)C1 ?
USP2a block: -0.3%; USP1 inh: -8.5%; S2 tox: inactive; ATXN2 expr inh: 29.6%; IL1B secr inh: 0.0

Results for CC(=NNC1=NCCN1)c1cnn(C2=NCCN2)c1C ?
S2 tox: inactive; ATXN2 expr inh: 8.2%; IL1B secr inh: 4.5

How did CCN(CC)CCCN(C(=O)c1ccc(Br)cc1)c1nc(-c2ccc(OC)cc2)cs1 do in these assays?
USP2a block: -4.0%; USP1 inh: -7.1%; S2 tox: inactive; ATXN2 expr inh: inconclusive; IL1B secr inh: -81.5*

How did COCCc1ccccn1 do in these assays?
S2 tox: inactive; ATXN2 expr inh: 17.1%

How did OCC1(Cc2ccccc2)CCCN(Cc2ccc3c(c2)OCCO3)C1 (centres undefined) do in these assays?
USP2a block: 2.6%; USP1 inh: -24.1%; S2 tox: inactive; ATXN2 expr inh: -8.0%; IL1B secr inh: -13.9

What do the screens show for `O=C(CSc1nc2c(sc3ccccc32)c(=O)n1CCCC(=O)NC1CCCC1)Nc1ccc(F)cc1`?
USP1 inh: 23.7%

How did CC1=CC(=O)C(Sc2ccc(C)cc2)=CC1=O do in these assays?
USP1 inh: inconclusive; IL1B secr inh: -77.6*

What do the screens show for `O=C(Nc1ccc2nc3n(c(=O)c2c1)CCCCC3)c1cc([N+](=O)[O-])ccc1F`?
USP2a block: 0.9%; USP1 inh: -26.4%; ATXN2 expr inh: inconclusive; IL1B secr inh: -93.4*

How did O=C(OCc1ccccc1)c1ccc(NCc2cc(O)ccc2O)cc1 do in these assays?
USP1 inh: -17.8%; ATXN2 expr inh: 10µM*; IL1B secr inh: -76.2*

Results for Cc1ccc(CNC(=O)c2ccc3c(c2)NC(=O)C(N2CCOCC2)S3)cc1 (centres undefined) ?
USP2a block: 4.8%; USP1 inh: -11.3%; S2 tox: inactive; ATXN2 expr inh: -14.7%; IL1B secr inh: -77.1*

How did COc1cc(CN2CCC(CO)(Cc3cccc(C(F)(F)F)c3)CC2)ccc1F do in these assays?
USP2a block: -4.9%; USP1 inh: -24.3%; S2 tox: inactive; IL1B secr inh: -52.3*

How did CC[N+]1(C)CCC(O)(c2ccc(OC)cc2)C(C(=O)c2ccc(OC)cc2)C1 (centres undefined) do in these assays?
USP1 inh: -11.2%; S2 tox: inconclusive; ATXN2 expr inh: inconclusive; IL1B secr inh: -77.9*

Results for O=C(NN1C(=O)c2ccccc2NC1c1ccco1)c1ccccc1 (centres undefined) ?
USP2a block: -1.2%; USP1 inh: -0.1%; S2 tox: inactive; ATXN2 expr inh: 15.5%; IL1B secr inh: 0.0

How did COc1ccc(NC(=O)c2csc(Cc3ccc(Cl)cc3)n2)cc1 do in these assays?
USP2a block: -0.1%; USP1 inh: -20.8%; S2 tox: inactive; ATXN2 expr inh: -19.3%; IL1B secr inh: -4.4

How did Cc1ccc(CNC(=O)Cc2c(C)c3cc4c(C)coc4cc3oc2=O)cc1 do in these assays?
USP1 inh: -13.3%

What do the screens show for `CN1CCN(C(=O)CSc2nc(-c3ccncc3)ccc2C#N)CC1`?
USP2a block: 0.1%; USP1 inh: -17.8%; S2 tox: inconclusive; ATXN2 expr inh: 7.5%; IL1B secr inh: -60.6*

What do the screens show for `C=CCOc1ccc(C=CC(=O)c2c(O)c(OC)c(OC)c(OC)c2OC)cc1`?
USP1 inh: -23.8%; S2 tox: inactive; ATXN2 expr inh: -38.3%; IL1B secr inh: -102.2*

What do the screens show for `C=CCc1cc(Cl)ccc1OCCOCCNC(C)CC` (centres undefined)?
USP2a block: 0.1%; USP1 inh: -0.7%; S2 tox: inactive; ATXN2 expr inh: -8.6%; IL1B secr inh: -78.0*

Results for O=C(c1cc([N+](=O)[O-])ccc1Cl)N1CCN(Cc2ccccc2)CC1 ?
USP2a block: 0.2%; USP1 inh: -13.9%; S2 tox: inactive; ATXN2 expr inh: -17.3%; IL1B secr inh: -53.1*

How did CCc1ccc(-n2nc3cc(C)c(NC(=O)c4cc(Cl)ccc4OC)cc3n2)cc1 do in these assays?
USP1 inh: -16.4%; S2 tox: inactive; ATXN2 expr inh: 5.6%
